Measurements reported in PubChem BioAssay AID1159580 (chemical genetic matrix, 2015).
Values joined by “and” are separate entries in the source; they are usually repeats but may differ in a detail not shown here. Equal entries are not always repeated. About 2,000 (36%) of roughly 5,500 compounds were called active. Inconclusive results (about 18%) are left out. Rule as the data show it: active = normalized growth mostly below about 0.91 (no sharp cut-off); inconclusive = no clear call, values can overlap the other calls; inactive = mostly above about 0.92. Some of the results follow.

Experiment: chemical genetic growth profiling, strain panel (AID 1159580);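 also: tested at 20 µM; growth read once vehicle control cultures reached saturation at 30 °C; 1 = growth at the plate median or of vehicle wells; lower values mean less growth of the strain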
Settings: S. cerevisiae deletion strains, growth OD

Measured: normalized growth

CCC1(C)CC(=O)NC1=O (stereo not given)
inactive: locus YAL013W, strain DEP1, active compounds read low 1.01 and 1.05 | locus YAL021C, strain ccr4, active compounds read low 0.987 | locus YAL026C, strain drs2, active compounds read low 0.986 | locus YAL030W, strain snc1, active compounds read low 0.954 | locus YAL040C, strain CLN3, active compounds read low 0.994 | locus YBL061C, strain skt5, active compounds read low 0.993 | locus YBR009C, strain hhf1, active compounds read low 0.97 | locus YBR021W, strain FUR4, active compounds read low 1.01 | locus YBR023C, strain chs3, active compounds read low 0.958 | locus YBR171W, strain sec66, active compounds read low 0.983 | locus YBR229C, strain ROT2, active compounds read low 1.01 | locus YBR231C, strain swc5, active compounds read low 0.991 | locus YBR279W, strain paf1, active compounds read low 0.973 | locus YCL011C, strain gbp2, active compounds read low 0.992 | locus YCL016C, strain dcc1, active compounds read low 0.986 | locus YCL029C, strain bik1, active compounds read low 1.02 | locus YCL061C, strain MRC1 (second series), active compounds read low 1.01 | locus YCL069W, strain vba3, active compounds read low 0.977 | locus YCR088W, strain abp1, active compounds read low 0.974 | locus YDL005C, strain med2, active compounds read low 0.974 | locus YDL035C, strain GPR1, active compounds read low 0.999 | locus YDL040C, strain nat1, active compounds read low 0.995 | locus YDL074C, strain BRE1, active compounds read low 0.977 | locus YDL101C, strain DUN1, active compounds read low 1.01 | locus YDL134C, strain PPH21, active compounds read low 1.02 | locus YDL185W, strain tfp1, active compounds read low 1.02 | locus YDL192W, strain arf1, active compounds read low 1.02 | locus YDR001C, strain nth1, active compounds read low 0.964 | locus YDR069C, strain doa4, active compounds read low 0.991 | locus YDR101C, strain arx1, active compounds read low 1.04 | locus YDR137W, strain rgp1, active compounds read low 0.979 | locus YDR150W, strain NUM1, active compounds read low 1.01 | locus YDR159W, strain sac3, active compounds read low 0.986 | locus YDR162C, strain NBP2, active compounds read low 1.02 | locus YDR195W, strain ref2 0.953 | locus YDR297W, strain sur2, active compounds read low 0.981 | locus YDR318W, strain mcm21, active compounds read low 1.01 | locus YDR334W, strain swr1, active compounds read low 0.952 | locus YDR335W, strain msn5, active compounds read low 0.969 | locus YDR363W, strain ESC2, active compounds read low 1.02 | locus YDR388W, active compounds read low 1.02 | locus YDR392W, strain spt3, active compounds read low 0.962 | locus YDR502C, strain sam2, active compounds read low 1.01 | locus YEL003W, strain gim4, active compounds read low 0.978 | locus YEL037C, strain rad23, active compounds read low 0.975 | locus YEL061C, strain CIN8 (second series), active compounds read low 0.982 | locus YEL061C, strain CIN8, active compounds read low 1.01 | locus YER002W, strain NOP16, active compounds read low 1.01 | locus YER015W, strain faa2, active compounds read low 0.96 | locus YER016W, strain bim1, active compounds read low 0.981 | locus YER110C, active compounds read low 1.02 | locus YER111C, strain swi4, active compounds read low 0.983 | locus YER155C, strain BEM2 (second series), active compounds read low 0.973 | locus YER155C, strain BEM2, active compounds read low 0.999 | locus YER167W, strain BCK2, active compounds read low 1.01 | locus YFR010W, strain ubp6, active compounds read low 0.974 | locus YGL078C, strain dbp3, active compounds read low 1.01 | locus YGL086W, strain mad1, active compounds read low 1.01 | locus YGL167C, strain pmr1, active compounds read low 0.982 | locus YGL173C, strain kem1, active compounds read low 0.98 | locus YGL227W, strain vid30, active compounds read low 0.985 | locus YGL240W, strain doc1, active compounds read low 0.971 | locus YGL248W, strain PDE1, active compounds read low 1 | locus YGL253W, strain hxk2, active compounds read low 0.981 | locus YGR078C, strain PAC10, active compounds read low 1 and 0.997 | locus YGR135W, strain pre9, active compounds read low 1.02 | locus YGR229C, strain SMI1, active compounds read low 1.01 and 1.03 | locus YGR252W, strain gcn5, active compounds read low 0.98 | locus YHR013C, strain ard1, active compounds read low 0.94 | locus YHR027C, strain rpn1, active compounds read low 0.978 | locus YHR030C, strain SLT2, active compounds read low 1.01 and 0.972 | locus YHR079C, strain IRE1 (second series), active compounds read low 1.02 | locus YHR079C, strain IRE1, active compounds read low 0.978 | locus YHR094C, strain hxt1, active compounds read low 1.02 | locus YHR129C, strain ARP1, active compounds read low 1 | locus YHR142W, strain chs7, active compounds read low 0.967 | locus YHR200W, strain rpn10, active compounds read low 1.02 | locus YIL066C, strain RNR3, active compounds read low 1.01 | locus YIL073C, strain SPO22, active compounds read low 1.06 | locus YIL125W, strain kgd1, active compounds read low 1.01 | locus YIR030C, strain dcg1, active compounds read low 1.02 | locus YJL092W, strain hpr5, active compounds read low 0.974 | locus YJL095W, strain BCK1 (second series), active compounds read low 0.982 | locus YJL095W, strain BCK1, active compounds read low 0.989 and 0.973 | locus YJL115W, strain asf1, active compounds read low 0.959 | locus YJL129C, strain trk1, active compounds read low 0.943 | locus YJL134W, strain LCB3, active compounds read low 1.01 | locus YJL154C, strain vps35, active compounds read low 0.971 | locus YJL164C, strain tpk1, active compounds read low 0.974 | locus YJL166W, strain qcr8, active compounds read low 0.974 | locus YJL168C, strain set2, active compounds read low 1.01 | locus YJL187C, strain SWE1 (second series), active compounds read low 1.01 | locus YJL187C, strain SWE1, active compounds read low 0.98 | locus YJR043C, strain POL32, active compounds read low 1.02 | locus YJR066W, strain TOR1, active compounds read low 0.95
